Records with an inconclusive call do not appear. Calls of active or inactive are those of the source. Rule for the calls, unless noted: active = hit-call score of the fitted dose curve at least 0.9, where 1 is the maximum; inconclusive = response in the unintended direction; inactive = score below 0.9.
Legend:
[1] = TOX21_p53_BLA_p2_viability: Viability Assessment in the Tox21 HCT-116 p53 Agonism Beta-lactamase Assay, Phase 2 (AID 2283591);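 note: actives lower the ATP signal meaning cytotoxicity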
Procedure, shortened: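 HCT116 p53-bla cells, 4000/well, dosed after 5 h plating (217-fold dilution of DMSO stocks) and incubated 16 h at 37C. Viability taken as cellular ATP by CellTiter-Glo luminescence after 30 min RT; signal loss marks cytotoxicity.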

[2] = TOX21_p53_BLA_p3_viability: Viability Assessment in the Tox21 HCT-116 p53 Agonism Beta-lactamase Assay, Phase 3 (AID 2283593);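 note: cells exposed to compound for 16 h before reading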
Procedure, shortened: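 HCT116 cells, 4000/well, dosed 5 h after plating by pin transfer (217-fold dilution from DMSO stock) and incubated 16 h at 37C, 5% CO2. Viability read as ATP luminescence with CellTiter-Glo after 30 min at room temperature.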

[3] = molecular target: Cellular tumor antigen p53 (Homo sapiens) (UniProt P04637); assay: TOX21_p53_BLA_p5_ratio: Tox21 HCT-116 p53 Agonism Beta-lactamase Assay, Ratio, Phase 5 (AID 2283599)
Procedure, shortened: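 HCT-116 p53-bla cells (4000/well) plated 5 h, dosed with compound (217-fold DMSO dilution) for 16 h at 37 C; CCF4-AM substrate 2 h at room temperature. Activity is the 460/530 nm emission ratio (405 nm excitation), fitted in gain-of-signal direction versus DMSO.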

[4] = TOX21_p53_BLA_p5_viability: Viability Assessment in the Tox21 HCT-116 p53 Agonism Beta-lactamase Assay, Phase 5 (AID 2283600)
Procedure, shortened: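 Luciferase-coupled ATP quantitation of cells treated for 16 h (37C, 5% CO2) with test chemicals delivered in DMSO via a 217-fold dilution; 4000 cells/well; reagent incubated 30 min at room temperature before luminescence reading.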

[5] = molecular target: Cellular tumor antigen p53 (Homo sapiens) (UniProt P04637); assay: TOX21_p53_BLA_p4_ratio: Tox21 HCT-116 p53 Agonism Beta-lactamase Assay, Ratio, Phase 4 (AID 2283601)
Procedure, shortened: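 HCT-116 p53 beta-lactamase reporter cells (4000/well) preincubated 5 h, then compound (217-fold dilution of DMSO stock) for 16 h at 37C. CCF4-AM substrate added 2 h at room temperature; 460/530 nm emission ratio fitted upward versus DMSO.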

[6] = TOX21_p53_BLA_p4_viability: Viability Assessment in the Tox21 HCT-116 p53 Agonism Beta-lactamase Assay, Phase 4 (AID 2283597);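 note: hits lower the luminescence signal meaning cytotoxicity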
Procedure, shortened: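 Cytotoxicity was inferred from loss of CellTiter-Glo luminescence. HCT116 cells had been dosed with compounds after 5 h plating, incubated 16 h at 37C and 5% CO2, and exposed to the CCF4-AM substrate for 2 h.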

PGR (gene 5241) [7] = molecular target: PGR (gene 5241) (UniProt P06401); assay: TOX21_PR_BLA_Followup_Antagonist_ratio: Tox21 HEK293 Progesterone Receptor (PR) Antagonism Beta-lactamase Follow-Up Assay, Ratio (AID 2283934)
Procedure, shortened: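 Read-out: blue/green beta-lactamase FRET ratio (cleaved ch2 over uncleaved ch1), fitted relative to DMSO baseline. Cells: PR-UAS-bla HEK293T, GAL4-UAS reporter, stimulated with 1 nM R5020 final; 16 hr compound exposure, 37C.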

[8] = TOX21_PR_BLA_Followup_Agonist_viability: Viability Assessment in the Tox21 HEK293 Progesterone Receptor (PR) Agonism Beta-lactamase Follow-Up Assay (AID 2283935);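 note: signal loss means lower viability so actives are cytotoxic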
Procedure, shortened: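 Luminescent ATP quantitation (CellTiter-Glo, 30 min, room temperature) in the same wells as the beta-lactamase read, on PR-UAS-bla HEK293T cells exposed to compound for 16 hr at 37C in 2% charcoal-stripped serum.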

PGR (gene 5241) [9] = molecular target: PGR (gene 5241) (UniProt P06401); assay: TOX21_PR_LUC_Followup_Antagonist: Tox21 HEK293 Progesterone Receptor (PR) Antagonism Luciferase Follow-Up Assay (AID 2283938);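 note: curve fitted upward as signal gain over DMSO baseline despite antagonist label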
Procedure, shortened: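 HEK293-PR-A-luc cells were precultured 5 days in medium with 10% charcoal-stripped FBS, seeded 3,000/well, then exposed to compounds in DMSO for 16 h at 37C. Luciferase was read by ONE-Glo luminescence after 30 min at room temperature.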

[10] = TOX21_PR_LUC_Followup_Antagonist_viability: Viability Assessment in the Tox21 HEK293 Progesterone Receptor (PR) Antagonism Luciferase Follow-Up Assay (AID 2283940)
Procedure, shortened: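 Read-out: CellTiter-Glo ATP luminescence, loss of signal taken as reduced viability. Cells: HEK293-PR-A-luc, 3,000/well, 5 h settling, then 16 h compound exposure at 37C, 0% CO2.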

[11] = TOX21_PR_LUC_Followup_Agonist_viability: Viability Assessment in the Tox21 HEK293 Progesterone Receptor (PR) Agonism Luciferase Follow-Up Assay (AID 2283941);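 note: loss of signal means cytotoxicity so actives lower viability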
Procedure, shortened: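 Cytotoxicity counter-screen: ATP content by CellTiter-Glo luminescence, loss of signal = reduced viability. HEK293-PR-A-luc, 3,000 cells/well, compound exposure 16 h, 37C.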

PGR (gene 5241) [12] = molecular target: PGR (gene 5241) (UniProt P06401); assay: TOX21_PR_BLA_Followup_Agonist_ratio: Tox21 HEK293 Progesterone Receptor (PR) Agonism Beta-lactamase Follow-Up Assay, Ratio (AID 2283933)
Procedure, shortened: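 Read-out: ratio of cleaved (ch2) to uncleaved (ch1) beta-lactamase substrate fluorescence, gain-of-signal relative to DMSO baseline. Cells: PR-UAS-bla HEK293T, 2% charcoal-stripped FBS; compound exposure 16 hr, 37C; substrate 2 hr, RT.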

[13] = TOX21_PR_BLA_Followup_Antagonist_viability: Viability Assessment in the Tox21 HEK293 Progesterone Receptor (PR) Antagonism Beta-lactamase Follow-Up Assay (AID 2283936);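 note: cells exposed to compound with R5020 agonist for 16 h; hits lower the luminescence signal meaning cytotoxicity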
Procedure, shortened: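 PR-UAS-bla HEK293T cells in medium with 2% charcoal-stripped FBS were treated with compounds plus R5020 for 16 hr at 37C. After the beta-lactamase read, CellTiter-Glo was added to the same wells and luminescence read after 30 min at room temperature.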

[14] = CCTE_Harrill_HTTr_Viability_MCF7: CCTE's 6-hour Cell Viability Assessment for the High-Throughput Transcriptomics (HTTr) Platform, in MCF-7 cells cultured in DMEM + 10% fetal bovine serum, Harrill Lab (AID 2284010; active = hit-call score of the fitted dose curve at least 0.9, where 1 is the maximum; inactive = score below 0.9)
Procedure, shortened: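 PI exclusion, high-content imaging; 8-pt dilution series, 6 h exposure; bidirectional fit vs DMSO (neg. ctrl/baseline); gain of signal = loss of membrane integrity.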

[15] = CCTE_Harrill_HTTr_Apoptosis_MCF7: CCTE's 6-hour Apoptosis Assessment for the High-Throughput Transcriptomics (HTTr) Platform, in MCF-7 cells cultured in DMEM + 10% fetal bovine serum, Harrill Lab (AID 2284011; active = hit-call score of the fitted dose curve at least 0.9, where 1 is the maximum; inactive = score below 0.9)
Procedure, shortened: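 MCF-7 cells in DMEM + 10% fetal bovine serum were exposed to chemicals for 6 hours over an eight-point dilution series. Caspase-3/7 activation was imaged by high content imaging with CellEvent Caspase 3/7 Green; bidirectional fitting used DMSO as baseline.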

[16] = CCTE_Harrill_HTTr_CellCount_MCF7: CCTE's Cell Proliferation Assessment for the High-Throughput Transcriptomics (HTTr) Platform, Harrill Lab (AID 2284012);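 note: count of Hoechst-stained nuclei per well by high-content imaging in MCF-7 cells; cells exposed to compound for six hours; intended direction is loss of nuclei count meaning fewer cells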
Procedure, shortened: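 Readout: Hoechst nuclear count by high-content imaging. MCF-7, 8-point dilution series, 6 h exposure. Bidirectional fit vs DMSO baseline.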

Measured: AC50

Cellular tumor antigen p53 (Homo sapiens), sequence (P04637 whole entry, looked up): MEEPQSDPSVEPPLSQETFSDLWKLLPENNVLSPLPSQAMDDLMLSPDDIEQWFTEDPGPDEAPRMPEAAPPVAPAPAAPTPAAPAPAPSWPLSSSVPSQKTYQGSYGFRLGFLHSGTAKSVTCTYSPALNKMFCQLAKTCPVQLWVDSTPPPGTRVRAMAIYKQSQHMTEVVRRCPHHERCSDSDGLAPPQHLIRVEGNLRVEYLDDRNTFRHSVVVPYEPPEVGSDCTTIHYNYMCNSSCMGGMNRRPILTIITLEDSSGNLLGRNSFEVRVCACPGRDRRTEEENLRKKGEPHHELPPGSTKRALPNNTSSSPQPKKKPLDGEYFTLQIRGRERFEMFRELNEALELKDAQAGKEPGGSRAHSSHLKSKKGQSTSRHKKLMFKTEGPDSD
PGR (gene 5241), sequence (P06401 whole entry, looked up, the tested form may be a part): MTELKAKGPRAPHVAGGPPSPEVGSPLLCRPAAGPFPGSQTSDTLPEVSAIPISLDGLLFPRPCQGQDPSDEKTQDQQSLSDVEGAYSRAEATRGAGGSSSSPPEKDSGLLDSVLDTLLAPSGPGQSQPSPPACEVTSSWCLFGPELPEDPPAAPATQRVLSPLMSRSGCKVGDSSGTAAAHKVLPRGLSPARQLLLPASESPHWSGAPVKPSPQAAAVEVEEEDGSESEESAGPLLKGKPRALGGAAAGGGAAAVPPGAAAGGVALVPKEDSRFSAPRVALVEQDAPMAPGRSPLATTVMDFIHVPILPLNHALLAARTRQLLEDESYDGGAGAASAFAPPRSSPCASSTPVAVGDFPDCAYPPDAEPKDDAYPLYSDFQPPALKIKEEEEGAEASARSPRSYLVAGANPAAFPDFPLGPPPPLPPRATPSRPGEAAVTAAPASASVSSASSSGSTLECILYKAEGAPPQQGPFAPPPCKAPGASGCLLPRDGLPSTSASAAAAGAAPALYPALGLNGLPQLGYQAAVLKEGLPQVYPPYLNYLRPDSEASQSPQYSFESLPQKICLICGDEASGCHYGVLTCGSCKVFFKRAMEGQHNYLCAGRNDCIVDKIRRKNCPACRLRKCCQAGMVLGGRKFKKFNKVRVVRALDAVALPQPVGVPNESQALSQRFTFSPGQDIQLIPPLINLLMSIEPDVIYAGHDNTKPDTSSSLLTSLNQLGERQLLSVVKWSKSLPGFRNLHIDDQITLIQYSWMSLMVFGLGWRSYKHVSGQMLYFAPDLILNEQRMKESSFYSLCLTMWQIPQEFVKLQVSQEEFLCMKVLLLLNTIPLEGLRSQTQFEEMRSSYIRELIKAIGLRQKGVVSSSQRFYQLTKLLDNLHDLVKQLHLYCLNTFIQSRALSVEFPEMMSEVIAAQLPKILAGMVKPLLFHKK

CC(C)OC(C)C
inactive: [1] | [2] | [3] | [4] | [5]

CCN(CC)C(=O)c1cccnc1
inactive: [1] | [2] | [6] | [4] | [5]

CCN(CC)CCOCCOC(=O)C1(c2ccccc2)CCCC1
inactive: [1] | [2] | [6] | [4] | [5]

Cc1ccccc1CNc1ncnc2c1ncn2[C@@H]1O[C@H](CO)[C@@H](O)[C@H]1O
inactive: [1] | [2] | [3] | [4] | [5]

C[C@H]1C[C@H]2[C@@H]3CCC4=CC(=O)C=C[C@]4(C)[C@@]3(Cl)[C@@H](O)C[C@]2(C)[C@@]1(O)C(=O)CO
inactive: [1] | [2] | [6] | [4] | [5] | PGR (gene 5241) [7] | [8] | PGR (gene 5241) [9] | [10] | [11]

CC1(C)S[C@@H]2[C@H](NC(=O)C(c3ccccc3)S(=O)(=O)O)C(=O)N2[C@H]1C(=O)O (some centres not stated)
inactive: [1] | [2] | [6] | [5]

Cn1c(N)c(N=O)c(=O)n(C)c1=O
inactive: [1] | [2] | [6] | [4]

CCOC(=O)COc1ccc2c(C)c(CCN(CC)CC)c(=O)oc2c1Cl
inactive: [1] | [2] | [3] | [4] | [5]

O=C(OCC1(COC(=O)c2cccnc2)CCCC(COC(=O)c2cccnc2)(COC(=O)c2cccnc2)C1O)c1cccnc1
inactive: [1] | [2] | [6] | [4]

Cc1cc(-c2ccc(N=Nc3c(S(=O)(=O)O)cc4cc(S(=O)(=O)O)cc(N)c4c3O)c(C)c2)ccc1N=Nc1c(S(=O)(=O)O)cc2cc(S(=O)(=O)O)cc(N)c2c1O
inactive: [1] | [4]
active: [2] 16.3 µM | [6] 20.6 µM

NCc1ccccc1Sc1ccccc1CO
inactive: [1] | [2] | [6] | [5]

CC(C)Nc1cccnc1N1CCN(C(=O)c2cc3cc(NS(C)(=O)=O)ccc3[nH]2)CC1
inactive: [1] | [2] | [6] | [4] | [5]

Cc1cc(C)c(C=C2C(=O)Nc3ccccc32)[nH]1
active: [15] 15.2 µM
inactive: [1] | [2] | [6] | [4] | PGR (gene 5241) [12] | PGR (gene 5241) [7] | [8] | [13] | PGR (gene 5241) [9] | [11] | [14] | [16]

CC(CO)(CO)CO
inactive: [1] | [2] | [3] | [4] | [5]

CCCCCCCCCCCC(=O)N(CC)CC
inactive: [1] | [2] | [3] | [4]

CC(=O)c1ccc(OCC(=O)N2CCCCC2)cc1
inactive: [1] | [2] | [3] | [4] | [5]
